According to PubChem BioAssay AID1159580 (chemical genetic matrix, 2015):
About 2,000 (36%) of roughly 5,500 compounds were called active. Inconclusive results (about 18%) are left out. Rule as the data show it: active = normalized growth mostly below about 0.91 (no sharp cut-off); inconclusive = no clear call, values can overlap the other calls; inactive = mostly above about 0.92. The list shows a part of the results.

Assay: chemical genetic growth profiling, strain panel (AID 1159580);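 also: tested at 20 µM; growth read once vehicle control cultures reached saturation at 30 °C; 1 = growth at the plate median or of vehicle wells; lower values mean less growth of the strain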
Details: S. cerevisiae deletion strains, growth OD
[1] = locus YAR019C, strain CDC15, stronger effect = lower value
[2] = locus YBL105C, strain PKC1, stronger effect = lower value
[3] = locus YBR135W, strain CKS1, stronger effect = lower value
[4] = locus YBR136W, strain MEC1, stronger effect = lower value
[5] = locus YBR160W, strain CDC28, stronger effect = lower value
[6] = locus YDL017W, strain CDC7, stronger effect = lower value
[7] = locus YDL028C, strain MPS1, stronger effect = lower value
[8] = locus YDL101C, strain DUN1, stronger effect = lower value
[9] = locus YDL108W, strain KIN28, stronger effect = lower value
[10] = locus YDL132W, strain cdc53, stronger effect = lower value
[11] = locus YDL214C, strain PRR2, stronger effect = lower value
[12] = locus YDR052C, strain DBF4, stronger effect = lower value
[13] = locus YDR054C, strain cdc34, stronger effect = lower value
[14] = locus YDR226W, strain ADK1, stronger effect = lower value
[15] = locus YDR477W, strain SNF1, stronger effect = lower value
[16] = locus YER123W, strain YCK3, stronger effect = lower value
[17] = locus YER133W, strain GLC7, stronger effect = lower value
[18] = locus YFL009W, strain cdc4, stronger effect = lower value
[19] = locus YFL029C, strain CAK1, stronger effect = lower value
[20] = locus YFR003C, strain YPI1, stronger effect = lower value
[21] = locus YFR019W, strain FAB1, stronger effect = lower value
[22] = locus YFR028C, strain CDC14, stronger effect = lower value
[23] = locus YGR040W, strain KSS1, stronger effect = lower value
[24] = locus YGR052W, strain FMP48, stronger effect = lower value
[25] = locus YGR092W, strain DBF2, stronger effect = lower value
[26] = locus YHR030C, strain SLT2, stronger effect = lower value
[27] = locus YHR079C, strain IRE1, stronger effect = lower value
[28] = locus YHR082C, strain KSP1, stronger effect = lower value
[29] = locus YHR205W, strain SCH9, stronger effect = lower value
[30] = locus YIL147C, strain SLN1, stronger effect = lower value
[31] = locus YJL095W, strain BCK1, stronger effect = lower value
[32] = locus YJL128C, strain PBS2, stronger effect = lower value
[33] = locus YJL157C, strain FAR1, stronger effect = lower value
[34] = locus YJR016C, strain ILV3, stronger effect = lower value
[35] = locus YJR066W, strain TOR1 (second series), stronger effect = lower value
[36] = locus YJR066W, strain TOR1, stronger effect = lower value
[37] = locus YKL048C, strain ELM1, stronger effect = lower value
[38] = locus YKL067W, strain YNK1, stronger effect = lower value
[39] = locus YKL101W, strain HSL1, stronger effect = lower value
[40] = locus YKL193C, strain SDS22, stronger effect = lower value
[41] = locus YKL203C, strain TOR2, stronger effect = lower value
[42] = locus YLR113W, strain HOG1, stronger effect = lower value
[43] = locus YLR133W, strain CKI1, stronger effect = lower value
[44] = locus YLR403W, strain SFP1, stronger effect = lower value
[45] = locus YML070W, strain DAK1, stronger effect = lower value
[46] = locus YMR001C, strain CDC5, stronger effect = lower value
[47] = locus YMR205C, strain PFK2 (second series), stronger effect = lower value
[48] = locus YMR277W, strain FCP1, stronger effect = lower value
[49] = locus YNL006W, strain LST8, stronger effect = lower value
[50] = locus YNL020C, strain ARK1, stronger effect = lower value
[51] = locus YNL161W, strain CBK1, stronger effect = lower value
[52] = locus YNL183C, strain NPR1, stronger effect = lower value
[53] = locus YNL207W, strain RIO2, stronger effect = lower value
[54] = locus YNL222W, strain SSU72, stronger effect = lower value
[55] = locus YNL307C, strain MCK1 (second series), stronger effect = lower value
[56] = locus YOL078W, strain AVO1, stronger effect = lower value
[57] = locus YOL136C, strain PFK27, stronger effect = lower value
[58] = locus YOR061W, strain CKA2, stronger effect = lower value
[59] = locus YOR119C, strain RIO1, stronger effect = lower value
[60] = locus YOR231W, strain MKK1, stronger effect = lower value
[61] = locus YOR329C, strain SCD5, stronger effect = lower value
[62] = locus YPL031C, strain PHO85, stronger effect = lower value
[63] = locus YPL153C, strain RAD53, stronger effect = lower value
[64] = locus YPL204W, strain HRR25, stronger effect = lower value
[65] = locus YPL209C, strain IPL1, stronger effect = lower value
[66] = locus YPL256C, strain CLN2, stronger effect = lower value
[67] = locus YPR025C, strain CCL1, stronger effect = lower value
[68] = locus YPR106W, strain ISR1, stronger effect = lower value
[69] = locus YPR111W, strain DBF20, stronger effect = lower value
[70] = strain NNK1, stronger effect = lower value
[71] = strain TSCII, stronger effect = lower value

Measured: normalized growth

O=C(Nc1ccc(C(F)(F)F)cc1)N1CCN(c2ccnc3cc(Cl)ccc23)CC1
inactive: [1] 0.984 | [2] 0.977 | [3] 0.987 | [4] 0.973 | [5] 0.973 | [6] 0.994 | [7] 0.981 | [8] 0.982 | [9] 0.983 | [10] 0.995 | [11] 1.01 | [12] 0.983 | [13] 0.975 | [14] 0.983 | [15] 0.997 | [16] 1.02 | [17] 1.01 | [18] 0.985 | [19] 0.965 | [20] 0.988 | [21] 0.999 | [22] 0.984 | [23] 1 | [24] 1.08 | [25] 0.975 | [26] 1.08 | [27] 1.04 | [28] 1.1 | [29] 0.995 | [30] 0.981 | [31] 1.1 | [32] 0.993 | [33] 1 | [34] 0.993 | [35] 1.02 | [36] 1.11 | [37] 0.996 | [38] 0.992 | [39] 1.01 | [40] 0.988 | [41] 1.06 | [42] 1.01 | [43] 0.994 | [44] 1.02 | [45] 1.01 | [46] 0.98 | [47] 1.01 | [48] 0.99 | [49] 0.991 | [50] 1 | [51] 0.978 | [52] 1.04 | [53] 0.99 | [54] 0.982 | [55] 0.979 | [56] 0.991 | [57] 1.01 | [58] 1.01 | [59] 1.06 | [60] 1.02 | [61] 0.991 | [62] 1.01 | [63] 1.01 | [64] 0.997 | [65] 0.984 | [66] 1 | [67] 0.983 | [68] 0.986 | [69] 0.979 | [70] 0.979 | [71] 0.977

O=C(c1ccc2ccccc2c1)N1CCN(c2ccnc3cc(Cl)ccc23)CC1
active: [26] 0.821
inactive: [1] 1 | [2] 1 | [3] 0.997 | [4] 0.997 | [5] 0.995 | [6] 0.998 | [7] 0.991 | [8] 0.994 | [9] 0.99 | [10] 0.987 | [11] 0.957 | [12] 0.988 | [13] 0.981 | [14] 1 | [15] 0.958 | [16] 0.947 | [17] 0.965 | [18] 0.993 | [19] 1 | [20] 1 | [21] 0.941 | [22] 0.997 | [23] 0.959 | [24] 1.08 | [25] 0.977 | [27] 0.968 | [28] 1.01 | [29] 0.904 | [30] 0.996 | [31] 0.94 | [32] 0.98 | [33] 0.974 | [34] 0.998 | [35] 0.947 | [36] 0.96 | [37] 0.974 | [38] 0.962 | [39] 0.958 | [40] 0.992 | [41] 0.991 | [42] 0.955 | [43] 0.95 | [44] 0.951 | [45] 0.959 | [46] 0.992 | [47] 0.973 | [48] 0.995 | [49] 0.995 | [50] 0.945 | [51] 0.997 | [52] 0.953 | [53] 0.994 | [54] 0.995 | [55] 0.921 | [56] 0.997 | [57] 0.952 | [58] 0.973 | [59] 1.03 | [60] 0.955 | [61] 0.995 | [62] 0.953 | [63] 0.962 | [64] 0.939 | [65] 0.998 | [66] 0.929 | [67] 0.988 | [68] 0.999 | [69] 0.984 | [70] 0.987 | [71] 0.998
